From PubChem BioAssay AID1117319 (Southern Research Institute, 2015)
“And” between values parts separate entries of the source, which are not always exact repeats. Equal entries are not always repeated. About 1,500 (0.58%) of roughly 260,000 compounds were called active. Roughly 5% stayed inconclusive and do not appear here. A selection follows. Measured potencies and affinities stand elsewhere. Unmarked numbers belong to inactive results.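 How the source made its calls: active means inhibition above a set limit at one or more doses, reproduced on every date tested; inconclusive means results disagree between test dates, or hit never tested in dose response; inactive means the rest.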

Target: Virion infectivity factor (Human immunodeficiency virus type 1 group M subtype B (isolate BH10)) + Virion infectivity factor (Human immunodeficiency virus type 1 group M subtype B (isolate BRU/LAI)) + Virion infectivity factor (Human immunodeficiency virus type 1 group M subtype B (isolate PCV12)) + Virion infectivity factor (Human immunodeficiency virus type 1 group M subtype B (isolate HXB2)) + DNA dC->dU-editing enzyme APOBEC-3G (Homo sapiens) (UniProt P69720+P69721+P69722+P69723+Q9HC16)
Experiment: inhibitors of Vif binding to APOBEC3G peptide, primary screen, biochemical, TR-FRET, GST-Vif 1-94, biotin-A3G peptide, dose response retest (AID 1117319);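 further: Vif residues 1-94 fused to GST binding biotinylated APOBEC3G peptide 110-148; 0% = full assay without inhibitor and 100% = GST in place of GST-Vif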
Conditions: hits give high values

Row | SMILES | inhibition
1 | COc1cccc(C(=O)OC(C)CN2CCCC2)c1 (stereo not drawn) | 2.26%
2 | COc1ccc(CCC(=O)N2CCN(S(=O)(=O)c3ccc4ccccc4c3)CC2)cc1 | -2.65%
3 | O=C1c2ccccc2C(O)(c2ccccc2)N1C1CC1 (stereo not drawn) | 18.6%
4 | COc1cc(C(=O)OCCCN2CCOCC2)ccc1O | 5.32%
5 | COc1cc(C(=O)OCCN2CCOCC2)ccc1O | 6.52%
6 | CCNc1nc(SC(C)C(=O)OC)nc(N2CCOCC2)n1 (stereo not drawn) | 2.4%
7 | COc1ccc(N2CS(=O)(=O)/C(=C/N(C)C)C2=O)cc1 | 9.06%
8 | COCCCNC(=S)Nc1ccc2nc3n(c(=O)c2c1)CCCCC3 | -4.36%
9 | CCn1c(O)c(C=NC2CCCC2)sc1=S | 5.46%
10 | Oc1ccc(C=NC2CCCCC2)c(O)c1 | 21.7%
11 | CCOC(=O)N1CCC(N2CC34C=CC(O3)C(C(=O)Nc3ccc(F)cc3)C4C2=O)CC1 (stereo not drawn) | 5.89%
12 | Cc1ccc(N2C(=O)Nc3cc(Cl)c(Cl)cc3N2O)cc1Cl | 4.32%
13 | CCN1CCN(CC(=O)Nc2cc(S(=O)(=O)N3CCCCC3)ccc2Cl)CC1 | -1.15%
14 | CC(C)(C)n1nnnc1C(c1ccc2ncccc2c1)N1CCC(O)CC1 (stereo not drawn) | -3.23%
15 | CN(C)N1C(N)=C(C#N)C(c2cccc([N+](=O)[O-])c2)C2=C1CC(C)(C)CC2=O (stereo not drawn) | -5.57%
16 | COc1ccc(C)c2sc(N(CCCN(C)C)C(=O)c3ccc(S(=O)(=O)N(C)C)cc3)nc12 | -2.34%
17 | CCn1c2ccccc2c2cc(NC(=O)c3ccc(C)c([N+](=O)[O-])c3)ccc21 | 8.31%
18 | CCn1c2ccccc2c2cc(NC(=O)c3cccc([N+](=O)[O-])c3C)ccc21 | -6.86%
19 | C=CCCCN(Cc1ccccc1)S(=O)(=O)c1ccccc1Br | -1.22%
20 | COC(=O)c1cccc(-n2cnnn2)c1 | 22.2%
21 | COc1ccc(C(=O)COC(=O)c2cccc(-n3cnnn3)c2)c(OC)c1 | 3.56%

Row | SMILES | inhibition
22 | CCOC(=O)c1cc(-c2ccc(OC)cc2F)nc2c1c(C)nn2CCC#N | 15.4%
23 | CC1=C(C(=O)OCc2ccccc2)C(c2cccs2)N2C(=O)CCSC2=N1 (stereo not drawn) | -5.63%
24 | CCOC(=O)CCn1cnc2ccc([N+](=O)[O-])cc2c1=O | 10.2%
25 | Cc1ccc(-c2ccc(=O)n(CCC(=O)N3CCN(c4cccc(C)c4)C(C)C3)n2)cc1 (stereo not drawn) | 1.97%
26 | CCOC(CNC(=O)c1cccc([N+](=O)[O-])c1)OCC | 8.25%
27 | O=C1CC(Sc2ncccc2C(=O)O)C(=O)N1 (stereo not drawn) | 5.46%
28 | Cc1cccc2c1NC(=O)C2(O)N1CCCC(C)C1 (stereo not drawn) | 7.4%
29 | C/C(=N\Oc1cccc(F)n1)c1ccc(Cl)cc1Cl | -2.41%
30 | CC(C)c1ccc(S(=O)(=O)N2CCN(CC(=O)c3ccc(O)c(O)c3)CC2)cc1 | 24.8%
31 | O=C(CN1CCN(S(=O)(=O)c2ccc(Br)cc2)CC1)c1ccc(O)c(O)c1 | 23.1%
32 | CC(C)(C)C1C/C(=C/c2ccccn2)C(=O)/C(=C/c2ccccn2)C1 (stereo not drawn) | 2.61%
33 | CC1C/C(=C/c2ccccn2)C(=O)/C(=C/c2ccccn2)C1 (stereo not drawn) | 19.4%
34 | CCC1C/C(=C\c2cccnc2)C(=O)/C(=C/c2cccnc2)C1 (stereo not drawn) | 9.28%
35 | CC12CCCC(=O)C1CCC(=Cc1ccco1)C2=O (stereo not drawn) | 2.03%
36 | CC1C/C(=C/c2ccncc2)C(=O)/C(=C/c2ccncc2)C1 (stereo not drawn) | 25.8%
37 | COc1cc(/C=C2\CC(C(C)(C)C)C/C(=C\c3cc(OC)c(OC)c(OC)c3)C2=O)cc(OC)c1OC (stereo not drawn) | 2.75%
38 | CCC(NC(=O)NNC(N)=S)(C(F)(F)F)C(F)(F)F | 2.24%
39 | CCOc1ccccc1N1CCN(C(=O)c2ccc(-c3ccc(OC(C)=O)cc3)cc2)CC1 | -6.48%
40 | Cc1cc(C)c(C(=O)CSc2nnc(C)s2)c(C)c1 | -3.21%
41 | CCOC(=O)C1C(=O)CC(C)(O)C(C(=O)OCC)C1c1cccc(OC(F)(F)C(F)F)c1 (stereo not drawn) | 1.49%
42 | Cc1cccc(OCc2nc(C#N)c(NCc3ccc4c(c3)OCO4)o2)c1 | 2.3%

Row | SMILES | inhibition
43 | C[C@H](NC(=O)c1ccco1)C(=O)OCC(=O)N1CC(=O)Nc2ccccc21 | 1.38%
44 | COc1ccccc1NC(=O)CN(c1ccccc1F)S(C)(=O)=O | 2.7%
45 | Cc1ccc(S(=O)(=O)Nc2cccc(C(=O)N3CCN(c4ccccc4O)CC3)c2)cc1F | -3.67%
46 | COc1ncnc2c1ncn2CCCN(C)CCc1ccccn1 | 3.23%
47 | Nc1nc(N)c2c(n1)CN(Cc1ccc(Cl)cc1)C2 | -2.69%
48 | Cc1cccc(C(=O)N/N=C/c2cc(Br)c(Br)o2)c1 | 0.73%
49 | Cc1ccc(C(=O)N/N=C\c2ccc(-c3ccc(Cl)cc3)o2)cn1 | 23.4%
50 | COC(=O)COc1ccc(S(=O)(=O)Nc2ccc3c(c2)OCCO3)cc1Cl | -0.68%
51 | COc1cccc(CNC(=O)CCS(=O)(=O)c2cccs2)c1 | -7.15%
52 | COc1cccc(CNC(=O)CCCNS(=O)(=O)c2cccs2)c1 | 22.8%
53 | CC1(C)CC(=O)c2cc(OCC(=O)NCCCN3CCN(c4ccc(F)cc4)CC3)ccc2O1 | -7.66% and 5.99%
54 | O=C(O)CN1C(=O)CNC1=O | -0.07%
55 | CC(=O)Nc1ccc(S(=O)(=O)NCC(=O)OCC(=O)NCc2ccco2)cc1 | 7.01%
56 | CCOC(=O)C1CCCN(C(=O)COC(=O)c2cc(=O)c3ccccc3o2)C1 (stereo not drawn) | 29.1%
57 | CC(C)n1cc(CN2CCCC(CNS(=O)(=O)c3cccc4cccnc34)C2)cn1 (stereo not drawn) | 10.9%
58 | Cc1cc(/C=C2\SC(=S)NC2=O)c(C)n1-c1ccc(O)cc1 | 71.3%
59 | COC(=O)c1cccc(-n2c(C)cc(/C=C3\SC(=O)NC3=O)c2C)c1 | 3.07%
60 | Cc1ccc(-n2c(C)cc(/C=C3\SC(=O)NC3=O)c2C)cc1 | -6.8%
61 | Cc1cc(/C=C2\SC(N)=NC2=O)c(C)n1-c1ccccc1 | 19.3%
62 | Cc1cc(/C=C2\SC(=S)NC2=O)c(C)n1C1CC1 | 30.7%
63 | Cc1nn(C)cc1/C=C1\SC(=S)NC1=O | -1.22%
